Source: publication PMC4336329 (PLoS ONE, 2015)
The whole screen tested about 310,000 compounds, of which about 14,000 (4.5%) showed an effect of 50% or more. Effects have a minus sign here. Many of the other results were omitted from the sample, so strong results are more common in it than they were.

biological target: human ether-à-go-go-related gene (hERG) potassium channel (human, UniProt Q12809); experiment: primary screen, population patch clamp on CHO cells stably expressing hERG; higher = less effect of the substance
Sequence (Q12809 whole entry, looked up): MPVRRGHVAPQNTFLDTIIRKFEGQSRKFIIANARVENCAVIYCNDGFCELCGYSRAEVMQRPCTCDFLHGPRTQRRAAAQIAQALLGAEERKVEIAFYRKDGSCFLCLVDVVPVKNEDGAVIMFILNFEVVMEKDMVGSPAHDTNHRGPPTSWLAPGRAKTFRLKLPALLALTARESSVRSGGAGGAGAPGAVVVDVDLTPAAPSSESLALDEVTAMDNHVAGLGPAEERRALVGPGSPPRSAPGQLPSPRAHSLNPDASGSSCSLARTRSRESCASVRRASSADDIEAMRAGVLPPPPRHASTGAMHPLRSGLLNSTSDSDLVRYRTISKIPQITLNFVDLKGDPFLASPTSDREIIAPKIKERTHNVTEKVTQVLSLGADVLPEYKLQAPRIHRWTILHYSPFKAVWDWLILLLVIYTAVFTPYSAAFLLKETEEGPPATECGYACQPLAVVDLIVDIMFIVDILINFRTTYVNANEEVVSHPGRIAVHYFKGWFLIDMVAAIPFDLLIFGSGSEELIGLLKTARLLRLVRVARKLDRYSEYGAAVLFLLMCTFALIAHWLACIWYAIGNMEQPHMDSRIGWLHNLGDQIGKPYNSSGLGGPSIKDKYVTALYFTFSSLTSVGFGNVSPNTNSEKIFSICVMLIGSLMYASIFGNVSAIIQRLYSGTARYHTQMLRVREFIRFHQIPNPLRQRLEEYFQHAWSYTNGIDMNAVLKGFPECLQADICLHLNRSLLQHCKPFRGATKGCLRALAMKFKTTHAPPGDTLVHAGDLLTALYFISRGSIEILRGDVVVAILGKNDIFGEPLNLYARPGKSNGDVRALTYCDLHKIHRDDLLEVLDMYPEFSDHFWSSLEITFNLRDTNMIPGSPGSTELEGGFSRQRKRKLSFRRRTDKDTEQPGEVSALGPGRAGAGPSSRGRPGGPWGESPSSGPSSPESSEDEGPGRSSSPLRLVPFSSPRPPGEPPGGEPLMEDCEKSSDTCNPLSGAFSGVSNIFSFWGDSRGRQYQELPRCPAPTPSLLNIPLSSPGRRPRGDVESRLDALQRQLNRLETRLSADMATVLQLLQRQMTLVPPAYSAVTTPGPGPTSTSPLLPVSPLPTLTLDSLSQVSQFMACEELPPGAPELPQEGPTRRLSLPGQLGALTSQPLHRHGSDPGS
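Further: peak tail current of the secondary pulse compared with the same well before compound.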

Compound	hERG current change (%, negative = inhibition) at 10uM [%]
CCOC(=O)N1CCN(c2c(NCc3ccccc3OC)c(=O)c2=O)CC1	0.238
CCOC(=O)c1cnc2c(cnn2C)c1NCCC(O)C(F)(F)F (centres unmarked)	0.469
CC(Oc1ccc(F)cc1)C(=O)NN (centres unmarked)	18.6
COc1ccc(CC(=O)Nc2cc(Cl)ccc2O)cc1	-1.45
CCOC(=O)C1C(c2ccc(O)c(OCC)c2)NC(=S)NC1(O)C(F)(F)F (centres unmarked)	-12.5
CCCn1c(N2CCN(C(=O)N3CCCCC3)CC2)nc2ccccc21.Cl	-20.4
CCOc1ccc2c(C)c(C(=O)O)oc2c1OCC	16.5
COc1cc(C(CCN2CCN(c3ccccc3)CC2)c2c(OC)cc(OC)c3ccc(=O)oc23)cc(OC)c1OC (centres unmarked)	-8.86
COc1ccc(C2C(C#N)=C(N)OC3=C2C(=O)CC(C)(C)C3)cc1Cn1nc(C)c([N+](=O)[O-])c1C (centres unmarked)	-50.6
COc1ccc(OCC(O)Cn2c(=N)n(Cc3ccccc3)c3ccccc32)cc1.Cl (centres unmarked)	-73.5
COc1cc(Nc2ccccn2)cc(C(=O)Nc2cccc(C(F)(F)F)c2)c1	-2.6
COc1ccc(C(=O)N/N=C/c2ccc(OC)c(COc3ccccc3)c2)cc1	-26.1
Cc1c(NC(=O)COc2cccc(Cl)c2Cl)c(=O)n(-c2ccccc2)n1C	-71.4
CCCCOc1ccc(CSC2=NCCN2)cc1[N+](=O)[O-].Cl	-68.7
C[C@@H](C(=O)N[C@@H](Cc1c[nH]c2ccccc12)C(=O)O)n1nnc2ccccc2c1=O	41.7
COc1cc(CC(=O)NCC2CCCCC2)cc(OC)c1OC	19.6
COCC1CCCN(Cc2cn(-c3ccccc3F)nc2-c2cc(C)sc2C)C1 (centres unmarked)	-39.4
O=C1/C(=C\c2ccsc2)NC(=S)N1c1ccccc1	15.4
COc1ccc(/C=C(/NC(=O)c2ccccc2)C(=O)N/N=C/c2ccncc2)cc1	9.78

Compound	hERG current change (%, negative = inhibition) at 10uM [%]
C=CCn1c(SCc2nc3c(c(=O)[nH]c(=O)n3CCCC)n2CCC)nnc1-c1ccccc1	-60.5
Cc1ccc2nc(N(CCCN(C)C)C(=O)c3ccc(S(=O)(=O)N4CCOCC4)cc3)sc2c1.Cl	-33.9
COc1cc(CN2CCCC(N3CCN(c4ccc(F)cc4)CC3)C2)ccc1F (centres unmarked)	-64.4
COc1ccccc1NC(=O)CN1CCN(C(=O)c2ccco2)CC1	-22
O=C(Nc1ccnn1C1CCN(Cc2cc(Cl)ccc2O)CC1)C1CC1	-55
Cc1cc(C)nc(/N=C(\N)Nc2ccc(-c3ccccc3)cc2)n1	-81.6
CN(CC(=O)Nc1cccc(F)c1)C(=O)c1ccccc1CCc1ccccc1	3.08
CN(Cc1ccc(F)cc1)C(=O)c1cccc(OC2CCN(C3CCCC3)CC2)c1	-61
NC(=O)C1CCN(C(=O)c2ccc(OCC(=O)Nc3cccc(C(F)(F)F)c3)cc2)CC1	1.96
COc1ccccc1N(C(=O)CCl)c1cn(C(C)=O)c2ccccc12	-10.6
COc1ccc(S(=O)(=O)Nc2cc3c4c(c2)CC(=O)N4CCC3)cc1C	-4.48
COc1ccc(CN2C(=O)c3cccnc3C2=O)cc1S(=O)(=O)N(C)Cc1ccco1	-13.3
CC(=O)c1ccc(N(C(=O)Cc2c[nH]c3ccccc23)C(C(=O)NC2CCCCC2)c2cccs2)cc1 (centres unmarked)	7.81
CCCCCn1c(CCCNC(=O)CC)nc2ccccc21	-65.9
Cc1ccc(S(=O)(=O)Nc2cccc(C(=O)NCC(c3ccccc3)N(C)C)c2)cc1F (centres unmarked)	-45.8
CCN(CC(=O)NCc1ccc(Cl)cc1)C(=O)/C=C/c1cccs1	-49.1
O=C(N/C(=C\c1ccccc1)C(=O)N1CCOCC1)c1ccccc1Br	17.9
NC1=Nc2cccc3cccc1c23	21.3
O=C(COc1cccnc1[N+](=O)[O-])N1N=C(c2ccc(Cl)cc2)CC1c1ccco1 (centres unmarked)	16.9

Compound	hERG current change (%, negative = inhibition) at 10uM [%]
CCOc1cccc(CN2CCCC(N3CCN(c4cccc(Cl)c4)CC3)C2)c1O (centres unmarked)	-58.7
COc1ccc(OC)c(Nc2nc(NCCO)c3ccccc3n2)c1.Cl	-44.4
O=C(CN1CCN(Cc2ccccc2Cl)CC1)N/N=C/c1ccccn1	-25.8
CCCC(=O)Nc1ccc2c(c1)nc(CN1CCCC1)n2C	11.7
O=c1c2ccccc2nc(Cc2ccccc2)n1-c1ccccc1	-20.9
CN(CC(=O)NCCCc1ccccc1)S(=O)(=O)c1ccc(Br)cc1	-7.88
Cc1cccc(OCC(O)Cn2ccnc2C)c1 (centres unmarked)	-9.12
Nc1ccc(Cl)c[n+]1Cc1cccc2cccnc12.[Br-]	-46.1
O=C(Nc1ccc(C(=O)N2CCOCC2)cc1)c1cccs1	19.7
O=C(Nc1ccc(Nc2ccccc2)cc1)c1cc([N+](=O)[O-])ccc1Cl	11.2
CC(Oc1ccccc1)C(=O)N1CCN(C(=O)C(C)Oc2ccccc2)CC1 (centres unmarked)	8.52
CCOC(=O)N1CCC(NC(=O)C2CCCN(Cc3nc(-c4cccc(Cl)c4)oc3C)C2)CC1 (centres unmarked)	-72.2
Oc1ccccc1-c1nc(NCCN2CCOCC2)c2ccccc2n1	-26.2
CN1CCN(CCC(=O)Nc2ccc(OCc3ccccc3)cc2)CC1	-41.6
c1ccc(-c2nc(CSc3n[nH]c(-c4cccs4)n3)cs2)cc1	-15.1
CC(C)(C)NC(=O)NCc1ccco1	8.48
O=C(c1ccccc1)c1c[nH]c2ccccc12	14.6
CCN(CC)c1ncnc2scc(C3COc4ccccc4O3)c12 (centres unmarked)	-8.77
